FBW7 activator: human FBW7 E3 ligase activation, primary screen; AlphaScreen FBW7–phospho-cyclin E peptide binding, activator screen; normalized activity (activation), % at 26.1 µM; 0.13% of 650,000 active; AID 1259310; in the data active means normalized activity above about 1.9%;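 further: purified mutant Fbw7 with reduced substrate affinity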
TEAD-YAP block: TEAD-YAP interaction inhibition | HEK-TIYL cells, TEAD-Gal4/YAP UAS-luciferase luminescence | 1.4% of 640,000 active | inhibition, % at 9.12 µM; in the data active means inhibition above about 32%;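 further: 0% = median of test compound wells and 100% = reference inhibitor wells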
GPR151 activ: activates the human receptor GPR151; Q8TDV0; PathHunter beta-arrestin GPR151 cells, luminescence; activation, % at 11.2 µM; 1% of 650,000 active; in the data active means activation above about 4.9%;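 further: 0% = median of compound wells and 100% = cells with positive control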
Target sequence (Q8TDV0 whole entry, looked up): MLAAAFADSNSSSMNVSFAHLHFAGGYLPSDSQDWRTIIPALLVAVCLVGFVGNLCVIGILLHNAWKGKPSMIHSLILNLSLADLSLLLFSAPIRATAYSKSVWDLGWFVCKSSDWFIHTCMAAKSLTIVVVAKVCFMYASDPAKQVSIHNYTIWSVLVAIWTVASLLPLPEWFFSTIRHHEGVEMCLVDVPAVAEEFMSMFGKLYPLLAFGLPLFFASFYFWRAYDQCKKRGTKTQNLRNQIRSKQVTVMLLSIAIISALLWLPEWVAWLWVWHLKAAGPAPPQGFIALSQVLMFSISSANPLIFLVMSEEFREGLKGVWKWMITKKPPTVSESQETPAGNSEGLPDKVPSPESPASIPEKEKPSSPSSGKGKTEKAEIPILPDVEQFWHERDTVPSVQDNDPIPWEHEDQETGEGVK
MITF primary: inhibitors of human MITF; AID 1259374; 0.91% of 650,000 active; O75030; AlphaScreen MITF homodimerization, bead proximity signal; inhibition, % at 2.6 µM; in the data active means inhibition above about 50%;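 further: 0% = vehicle wells with protein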
GPR151 confirm: confirmation of human GPR151 activators; shares compounds with GPR151 activ; GPR151 PathHunter beta-arrestin cells, luminescence, 90 min; % of EA-reagent control over plate median; activation, % at 11.2 µM; 6,700 tested, under 10 active; AID 1508609;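 active means mean percent activation across replicates above the confirmation screen cutoff of 4.91%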
GPR119 counter: activates human GPR119 in a GPR151 counter-screen | GPR119 PathHunter beta-arrestin cells, luminescence, 90 min; 0 = compound-well median, 100 = enzyme-acceptor control | AID 1508611 | shares compounds with GPR151 activ | 0.3% of 6,700 active | activation, % at 11.2 µM;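 active means mean percent activation in the counterscreen above 29.09%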;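 further: counterscreen on off-target GPR119 to flag nonselective hits from the GPR151 activator screen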
Active calls of the source: *; . = not tested or not shown; ! = a repeat was not active. Shown are actives, neighbours in structure and some others; about 3.5% of the full set was active somewhere.

SMILES	FBW7 activator	TEAD-YAP block	GPR151 activ	MITF primary	GPR151 confirm	GPR119 counter
c1nc(NCC2CCCO2)c2c3c(sc2n1)CCC3 (configuration not stated)	0	-1	7.6*	-3	0	6
COc1ccc(OC)c(C2=C/C(=C/c3cccc(OC)c3OC)C(=O)O2)c1	0	-6	5.1*	-5	0	4
Cc1ccnc(Nc2ccc(N3CCN(C(=O)C4CCCC4)CC3)nn2)c1	1	6	5.1*	6	0	-2
Cc1ccc2nc(-c3ccc([N+](=O)[O-])cc3)cn2c1	0	-34	-2	-4	.	.
O=C1CN(c2ccc(S(=O)(=O)N3CCCC3)cn2)CCN1	0	5	1	-9	.	.
Nn1c(SCC(=O)Nc2cccc(F)c2)nnc1-c1ccc(Cl)cc1	0	1	6.2*	-6	0	2
CS(=O)(=O)c1ccc(C(=O)N(CC2CCCO2)c2nc3ccccc3s2)cc1[N+](=O)[O-] (configuration not stated)	.	.	-2	.	.	.
Nc1ccc(NC(=S)NC2CCCCC2)cc1[N+](=O)[O-]	-1	-26	1	11	.	.
COC(=O)C1=CN(C(C)C)C=C(C(=O)OC)C1c1cccc(OC)c1	1	6	1	8	.	.
CS(=O)(=O)Nc1ccc(-c2cnc3cccc(Nc4cncnc4)c3c2)cc1	0	-25	-2	3	.	.
CCCN(C(=O)c1cccc(N)c1)c1c(C)n(C)n(-c2ccccc2)c1=O	0	7	5.5*	16	0	11
CC(C)c1nc2ccccc2c2nn(CC(=O)N3CCN(C(=O)c4ccco4)CC3)c(=O)n12	0	10	15*	-7	0	4
CC(Sc1nncs1)C(=O)NC(C)c1ccccc1 (configuration not stated)	0	-2	5.2*	-5	1	-5
COC(=O)C1=C(C)N(C)C(C)=C(C(=O)OC)C1c1ccccc1F	1	-6	-1	12	.	.
CC(Sc1ncn(-c2ccccc2)n1)C(=O)Nc1ccccc1 (configuration not stated)	0	-6	5.9*	0	-2	-5
CCCNC(=O)c1cc(Nc2cccc(N(C)C)c2)nc2ccccc12	0	4	-2	-7	.	.
CCOc1ccc(C)cc1S(=O)(=O)n1cnc2ccccc21	0	46*	5.8*	3	0	-4
CC(NC(=O)Nc1ccc(S(N)(=O)=O)cc1)(C(F)(F)F)C(F)(F)F	0	-2	4.9*	22	0	-5
CCCCNc1c(N2CCCC(C(=O)OCC)C2)c(=O)c1=O (configuration not stated)	0	-1	5.1*	1	3	6
COc1cc(NC(=O)c2ccccc2OC)c(C(=O)O)cc1OC	0	2	6.7*	-22	0	2
CC1=C(C(=O)Nc2ccc(C)cc2C)C(c2cccc(Cl)c2)NC(=O)N1 (configuration not stated)	0	9	1	5	.	.
Cc1ccc(Oc2ccc(-c3cnc4ccccc4n3)cc2[N+](=O)[O-])c(-n2nc3ccccc3n2)c1	0	-1	1	6	.	.
Nc1ccc2nc(N)sc2c1	0	2	-2	12	.	.
COc1ccc(Cn2c(O)c(C=Nc3ccc(OC)cc3OC)c3ccccc3c2=O)cc1	0	4	7.0*	-8	2	-5
O=C(c1ccc(Cl)cc1)N(Cc1ccc(Br)cc1)c1ccc(I)cc1	0	-12	-1	-4	.	.
SMILES	FBW7 activator	TEAD-YAP block	GPR151 activ	MITF primary	GPR151 confirm	GPR119 counter
CCC(C)(C)c1ccc(OCCOCCn2cc([N+](=O)[O-])nc2C)c(C(C)(C)CC)c1	0	1	5.6*	-9	0	6
NS(=O)(=O)c1ccc(N/N=C2\CCc3ccccc32)c([N+](=O)[O-])c1	0	0	7.5*	10	-1	-8
NC(=O)NC(=O)COc1ccc(F)cc1Br	0	-23	8.2*	3	0	0
Cc1ccc(-c2nc3ccccc3c(=O)[nH]2)cc1	0	20	-4	-1	.	.
O=C(N1CCOCC1)N1CCN(Cc2ccc3c(c2)OCO3)CC1	0	11	6.1*	7	0	-4
CC1CCN(c2c(NCc3ccc(C(=O)NCCc4ccccc4)cc3)c(=O)c2=O)CC1	0	-9	5.2*	3	1	-8
O=C(NC1CCCCC1)c1cnc(N2CCN(c3ncccn3)CC2)c2ccccc12	0	0	-1	2	.	.
COc1ccc2ccccc2c1/C=C(\C#N)c1ccccn1	0	-10	5.2*	0	0	10
COc1cccc(C2=N/C(=C\c3cn(C(C)=O)c4ccccc34)C(=O)O2)c1	0	5	7.5*	2	0	8
NS(=O)(=O)c1ccc(NC(=O)COC(=O)C(NC(=O)c2ccccc2)c2ccccc2)cc1 (configuration not stated)	0	11	-2	3	.	.
CCN(CC)C(=O)[C@@H]1C[C@@H](NC2CCCCCC2)CN1Cc1cccnc1	0	-2	-1	3	.	.
COc1nccnc1NS(=O)(=O)c1ccc(NC(=S)NC(=O)c2cccs2)cc1	0	-15	-8	14	.	.
N#Cc1sc2ncc3c(c2c1N)CCCC3	0	-6	9.7*	4	0	13
CCSc1ccccc1C(=O)NC(C)c1ccccc1 (configuration not stated)	0	-5	5.5*	2	0	3
COc1cccc(CC2=NOC(C(=O)NC(c3ccco3)C(F)(F)F)C2)c1 (configuration not stated)	1	-17	0	5	.	.
O=C(c1oc2ccccc2c1N1CCCCC1)N1CCCCC1	0	10	5.0*	0	-1	0
COc1cccc(NC(=O)N2CCc3nc(-c4ccncc4)nc(N4CCOCC4)c3C2)c1	0	-11	0	-5	.	.
O=C(NCc1ccccc1)c1ccc(-c2ccc(N3CCOCC3)nc2)s1	0	11	0	12	.	.
CCOC(=O)c1cnc2c(OC)cccc2c1NCC1CCCN1CC (configuration not stated)	0	6	1	-12	.	.
CCOc1ccc(CN(C)CC(=O)NC2(C#N)CCCC2)cc1	0	-1	1	21	.	.
O=C1CCCN1CCn1cnc2c(NCc3nc4ccccc4[nH]3)nc(Nc3ncccn3)nc21	0	7	3	-2	.	.
COCCCNC(=O)CCCOc1ccc(Cl)cc1Cl	0	-5	1	-3	.	.
CCn1c(=O)c(=O)[nH]c2cc(C(=O)NNC(=O)C(C)C)ccc21	0	-3	0	-4	.	.
O=C1OC(c2ccc(-c3ccccc3)cc2)=N/C1=C\c1cccc(F)c1	0	-3	0	-3	.	.
CCOC(=O)c1ccc(NC(=O)CSc2nnc(CNC(=O)c3ccco3)n2-c2ccccc2OC)cc1	0	6	-2	10	.	.
O=C(CSc1nc2[nH]ncc2c(=O)n1-c1ccc(Cl)cc1)Nc1ccc(C(F)(F)F)cc1	0	5	1	10	.	.
CN(C)c1ccc(C(=O)Nc2cc(C(N)=O)c(Cl)cc2Cl)cc1	0	-8	-1	-6	.	.
Cc1c(C(=O)OC(C)C)sc(NC(=O)c2ccccc2F)c1C#N	0	-3	5.8*	-1	0	0

Source: PubChem
